Assay outcomes deposited in PubChem by National Center for Advancing Translational Sciences (NCATS).
aSyn yeast inh: rescues yeast growth from alpha-synuclein toxicity; Potency, µM (highest dose often 46.1 µM), hits mostly activators; Yeast expressing alpha-synuclein, growth rescue, BacTiter-Glo, 24 h; 0.14% of 370,000 active; further: nearly all actives have a fitted effect of over 65% in size
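Screening used galactose-induced yeast with toxic alpha-synuclein levels, exposed to compound for 24 hr at 30 deg C. Cell growth, read with BacTiter-Glo luminescence, gave the measured signal.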
FUS suppressor: suppressors of FUS proteinopathy in yeast. S. cerevisiae FUS-expressing, growth rescue, OD600, 24 h. Potency, µM (series often up to 76.6 µM), actives largely listed as activators. 0.24% of 390,000 active; further: nearly all actives have a fitted effect of over 55% in size
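Yeast expressing FUS under galactose induction, OD 0.005 in 2% galactose medium; compounds in a dilution series, 24 h at 30C. Growth rescue by absorbance at 600 nm; CP55940 positive control, DMSO negative.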
Abeta yeast res: compounds reversing amyloid beta toxicity in yeast. yeast expressing A-beta42, growth rescue, OD600, 48 h; response scale: 0% DMSO, 100% iron-clioquinol control. Potency, µM (doses to about 46.1 µM), hits mostly activators. 0.063% of 410,000 active. AID 1347071; further: nearly all actives have a fitted effect of over 55% in size
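Yeast A-beta toxicity model in growth medium with pinned compounds, 48 h at 30 C; growth read as absorbance at 600 nm. Normalized to FeCl3/clioquinol equimolar mix (positive) and DMSO (negative).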
TDP43 rescue: TDP-43 toxicity inhibition in yeast | TDP-43 expressing yeast growth rescue, BacTiter-Glo, 24 h | Potency, µM (doses to about 46.1 µM), most hits filed as activators | 1.8% of 410,000 active; further: nearly all actives have a fitted effect of over 50% in size
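Galactose-induced TDP-43 yeast, OD600=0.02, compound pinned; 24 hr, 30 deg C; BacTiter-Glo luminescence for growth. Inhibitors of TDP-43 toxicity read as activators.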
Large screens that a line does not name were inactive; ! = not active in a repeat. Shown are actives, neighbours in structure and some others; about 2.1% of the full set was active somewhere. The call rests on the fitted dose curve; in most records, active means well fitted curve in the direction sought with a large enough effect; inconclusive means small, poorly fitted or top-dose-only effect, or another doubt; inactive means no such curve, though single readings can be large; an effect the other way counts as inactive or inconclusive.

Cn1c(-c2ccccc2)c(CCO)c2ccccc21	TDP43 rescue inconclusive
Clc1ccc(-c2cc3nc(NCc4cccc(Cl)c4)ccn3n2)cc1	TDP43 rescue 35µM
COc1ccc2cc(C(=O)NCc3ccc4c(c3)CCN4C(=O)c3ccc(C)cc3)[nH]c2c1	none (no result: aSyn yeast inh)
COc1ccccc1NC1=C(Cl)C(=O)N(c2ccccc2)C1=O	TDP43 rescue 6.3µM (no result: FUS suppressor)
O=c1[nH][nH]c2c1[C@H](c1ccc(Cl)cc1)O[C@H](C1CC1)C2	TDP43 rescue 11µM
Cc1ccc(-c2nc3ccc(C)cn3c2Cc2cccc(Cl)c2)cc1	none
CC(=O)Nc1ccc(-c2ccnc3c2CC(C(=O)Nc2ccc(C(C)C)cc2)O3)cc1 (stereo not given)	FUS suppressor inconclusive
CN(CCc1ccccn1)C(=O)Cn1nc(-c2ccccc2)ccc1=O	none (no result: aSyn yeast inh, Abeta yeast res, TDP43 rescue)
CCOC(=O)CC[C@H]1CC[C@]2(CCCN(C(=O)c3cccnc3)C2)O1	none (no result: aSyn yeast inh, Abeta yeast res, TDP43 rescue)
Cn1ccc2c(-c3ccc4[nH]ccc4c3)cc3c(c21)C1CCC3O1 (stereo not given)	TDP43 rescue 16µM
COc1ccc(C(=O)O/N=C(\N)c2ccccc2Cl)cc1OC	TDP43 rescue inconclusive
COc1ccc(NC(=O)c2cc(-c3cc(F)ccc3OC)n[nH]2)c(C)c1	TDP43 rescue 22.4µM
CC(C)(C)Cc1c(-c2ccc(Br)cc2)nc2ccc(Cl)cn12	TDP43 rescue inconclusive
Cc1ccc2c(c1)N(C(=O)CCC(=O)Nc1ccc(F)cc1F)CC(C)O2 (stereo not given)	none (no result: aSyn yeast inh)
COc1ccc2sc(-c3ccc(N(C)C)cc3)c(C#CCCO)c2c1	FUS suppressor inconclusive, TDP43 rescue 35µM
CCNC(=O)n1nccc1C(C)Oc1cccc(C(F)(F)F)c1 (stereo not given)	TDP43 rescue 15.8µM
N#C/C(=C/c1ccc(N2CCCCC2)cc1)c1cccc(F)c1	none
CC(=O)Oc1ccc(Oc2ccc(-c3noc(C)n3)cc2)cc1	TDP43 rescue 11µM
C=C1C=C(C(F)F)n2ncc(C(=O)NCc3ccc(Cl)cc3Cl)c2N1	none (no result: FUS suppressor, Abeta yeast res, TDP43 rescue)
O=C(COc1ccccc1)Nc1sc2c(c1C(=O)Nc1ccccc1)CCCCC2	none (no result: aSyn yeast inh)
CCOC(=O)c1cnc2ccc(C(=O)OC)cc2c1Nc1ccc(OCc2ccccc2Cl)cc1	none
O=C(OCc1cn(Cc2ccc(Cl)cc2)nn1)N1CCOCC1	none (no result: aSyn yeast inh, Abeta yeast res, TDP43 rescue)
COc1ccc(NC(=O)C2Cc3c(-c4ccccc4Oc4ccccc4)ccnc3O2)cc1 (stereo not given)	TDP43 rescue 25µM
COc1ccc(N2CCN(C(=O)CSc3nc(C)cs3)CC2)cc1	none
O=c1cc(-c2ccc(C3CCCCC3)cc2)[nH][nH]1	TDP43 rescue 18µM
CC(C)(C)c1cc(NCc2ccccn2)n2ncc(-c3ccc(Cl)cc3)c2n1	TDP43 rescue 22µM
CN(C)c1ccc(-c2nc3ncc(Cl)cc3[nH]2)cc1	none (no result: aSyn yeast inh, Abeta yeast res, TDP43 rescue)
Cc1c(C(=O)c2ccccc2C(=O)O)sc2ccccc12	TDP43 rescue 11µM
C=C1CCN(c2ccc(C(=O)O)cc2[N+](=O)[O-])CC1	TDP43 rescue inconclusive
Cc1nc2ccc(NC(=O)c3ccc(F)cc3Cl)cc2c(=O)[nH]1	none (no result: aSyn yeast inh, Abeta yeast res, TDP43 rescue)
CC(C)(C)c1ccc(/C=C(\C#N)C(=O)NC2CC2)cc1	TDP43 rescue 35µM
N#Cc1ccc(C(C(=O)Nc2ccc3c(c2)OCCO3)n2c(=O)c(-c3ccco3)nc3ccccc32)cc1 (stereo not given)	aSyn yeast inh inconclusive, FUS suppressor 6.31µM
O=C(Cc1ccc(F)cc1)c1ccc(O)cc1O	TDP43 rescue 13µM
COc1ccc(NC(=O)CCc2nnc3n(CC(C)C)c(=O)c4ccccc4n23)cc1	none (no result: aSyn yeast inh)
CC(=O)N1CCc2c(sc3c2c(=O)n(CCc2ccccc2)c(=O)n3Cc2ccc(Cl)cc2)C1	FUS suppressor inconclusive, TDP43 rescue 32µM (no result: aSyn yeast inh)
CCCCc1c(-c2cccc(F)c2)ncn1CCc1ccccc1OC	none
CCn1cc(C(=O)OCC(=O)c2cc(C)n(-c3ccc(OC(F)F)cc3)c2C)c(=O)c2ccc(C)nc21	TDP43 rescue 13µM (no result: FUS suppressor)
O=C1c2[nH]nc(-c3ccccc3O)c2C(c2ccc(F)cc2)N1Cc1ccco1 (stereo not given)	FUS suppressor 44.7µM
COCc1cc(N2CCOCC2)nc(SCc2ccc(Cl)cc2)n1	Abeta yeast res 10µM
CCC(NC(=O)C1CCCN(c2ncccn2)C1)c1ccccc1 (stereo not given)	none (no result: aSyn yeast inh, Abeta yeast res, TDP43 rescue)
COC(=O)[C@@]12C[C@@H](CC(=O)NCc3cccc4ccccc34)C(=O)N(Cc3ccc4c(c3)OCO4)C1=CCC(C)(C)C2	FUS suppressor 6.3µM
O=C(c1ccccc1F)N1CCN(c2cnn(-c3cccc(Cl)c3)c(=O)c2Cl)CC1	TDP43 rescue 20µM
O=C(NCc1ccco1)c1cc2cc(Br)ccc2o1	TDP43 rescue 22µM
CN(C)[C@@H]1CCN(c2cccc3c2S(=O)(=O)N(C2CC2)CCCO3)C1	none (no result: aSyn yeast inh, Abeta yeast res, TDP43 rescue)
Clc1cccc(CNc2ccn3nc(-c4ccccc4)cc3n2)c1	aSyn yeast inh inconclusive, Abeta yeast res inconclusive, TDP43 rescue 13µM
CCCCN(CCCC)c1ncnc2c1cnn2-c1cccc(C)c1	none (no result: aSyn yeast inh)
C[C@H](CO)N1C[C@H](C)[C@@H](CN(C)C(=O)Nc2ccc3c(c2)OCO3)Oc2c(NC(=O)Nc3ccc(C(F)(F)F)cc3)cccc2C1=O	FUS suppressor 22µM
CCCC(=O)OC12CCCN(C1)/C(=C/c1ccc(Cl)cc1)C2 (stereo not given)	none (no result: aSyn yeast inh, Abeta yeast res, TDP43 rescue)
CCSc1nnc(NC(=O)C2Cc3ccccc3CN2S(=O)(=O)CC)s1 (stereo not given)	FUS suppressor 3.5µM
CC(C)(C)c1ccc(-c2nnc(SCC(=O)Nc3ccc4cn[nH]c4c3)n2-c2ccc(Cl)cc2)cc1	none (no result: aSyn yeast inh, Abeta yeast res, TDP43 rescue)
CCCc1cc(C(=O)Cc2ccc(F)cc2)c(O)cc1O	TDP43 rescue inconclusive
Nc1ccc(O)c2c1C(=O)c1ccccc1C2=O	none
CCCCCCCCCc1conc1C(=O)CP(=O)(OC)OC	TDP43 rescue 35µM
COC[C@H]1CCCN1c1cccc2c1S(=O)(=O)N(C1CC1)CC[C@@H](C)O2	none (no result: aSyn yeast inh, Abeta yeast res, TDP43 rescue)
O=C(CNC(=O)c1ccccc1)OCC(=O)c1cccc2ccccc12	none (no result: FUS suppressor, Abeta yeast res, TDP43 rescue)
C=CCN(CC=C)C(=S)NC(=O)c1ccc(-c2ccccc2)cc1	aSyn yeast inh inconclusive, TDP43 rescue 13µM (no result: FUS suppressor)
C=CC(=O)N1CCC[C@@H](n2nc(-c3ccc(Oc4ccccc4)cc3)c3c(N)ncnc32)C1	none (no result: FUS suppressor, Abeta yeast res, TDP43 rescue)
O=C(CCl)N1N=C(c2cccs2)CC1c1ccco1 (stereo not given)	TDP43 rescue 22µM
S=C(c1ccc(-c2cc(Cl)ccc2Cl)o1)N1CCOCC1	TDP43 rescue 13µM
O=C(c1ccc2c(c1)OCO2)N1CCC(Oc2cccnc2)CC1	none (no result: aSyn yeast inh, Abeta yeast res, TDP43 rescue)
